Measurements: the supplement of paper PMC3545927
The list shows a part of the results. No count for the full screen is at hand.

Biological target: furin, P09958
Test: furin cleavage Z-score vs untreated control; higher = more cleavage, active = 3.5 or more, inactive = 1 or less, 8 variable residues between constant flanks
How it was run: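 The cleavage Z-score is the log read count relative to furin-free reactions, lowess-adjusted and scaled by median absolute deviation. Counts came from sequencing DNA released from bead-bound 8-mer peptide–cDNA fusions after digestion with purified furin for 7.5, 15 or 30 min.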
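Further: purified furin at 1:10 enzyme:substrate in 50 mM HEPES pH 7.5.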

furin, P09958, sequence (P09958 whole entry): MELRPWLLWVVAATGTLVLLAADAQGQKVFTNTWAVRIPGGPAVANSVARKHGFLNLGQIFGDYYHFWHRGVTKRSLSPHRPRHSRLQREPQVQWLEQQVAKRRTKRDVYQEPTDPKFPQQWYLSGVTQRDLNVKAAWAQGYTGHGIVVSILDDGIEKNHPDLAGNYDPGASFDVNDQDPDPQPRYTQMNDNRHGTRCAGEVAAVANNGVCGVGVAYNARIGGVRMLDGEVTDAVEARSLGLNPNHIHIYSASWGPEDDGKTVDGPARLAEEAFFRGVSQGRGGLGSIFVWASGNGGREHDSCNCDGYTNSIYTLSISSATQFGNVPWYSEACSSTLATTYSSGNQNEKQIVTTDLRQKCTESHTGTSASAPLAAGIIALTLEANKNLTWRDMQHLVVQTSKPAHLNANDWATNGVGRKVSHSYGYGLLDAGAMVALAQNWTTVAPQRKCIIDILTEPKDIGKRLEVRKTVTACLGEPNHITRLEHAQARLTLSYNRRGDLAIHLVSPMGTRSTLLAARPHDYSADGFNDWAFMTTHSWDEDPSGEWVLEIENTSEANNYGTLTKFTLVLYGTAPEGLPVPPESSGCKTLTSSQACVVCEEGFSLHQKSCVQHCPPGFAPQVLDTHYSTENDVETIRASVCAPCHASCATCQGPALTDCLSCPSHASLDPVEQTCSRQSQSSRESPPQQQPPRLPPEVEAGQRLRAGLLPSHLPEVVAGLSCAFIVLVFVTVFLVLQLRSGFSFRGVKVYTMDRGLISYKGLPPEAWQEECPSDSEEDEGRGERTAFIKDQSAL

| Sequence | furin cleavage Z-score (7.5 min) | furin cleavage Z-score (15 min) | furin cleavage Z-score (30 min) |
| --- | --- | --- | --- |
| CALVCCSMSYAGNASASA [HC1985] | -0.475 (inactive) | -0.242 (inactive) | 0.0858 (inactive) |
| CAHGPTPLLYAGNASASA [HC970] | -1.77 (inactive) | -1.23 (inactive) | -0.927 (inactive) |
| CARGKREAGLAGNASASA [FS-1950] | 10.7 (active) | 12 (active) | 9.85 (active) |
| CARFKKNAGLAGNASASA [FS-2258] | 0.96 (inactive) | -0.927 (inactive) | 0.128 (inactive) |
| CAAACRAAGLAGNASASA [HC1521] | -0.658 (inactive) | -1.9 (inactive) | -0.337 (inactive) |
| CARGKRFRPRAGNASASA [FS-2209] | -0.464 (inactive) | 0.0565 (inactive) | 0.308 (inactive) |
| CARGKRELRMAGNASASA [FS-2933] | 7.15 (active) | 8.97 (active) | 10 (active) |
| CADVKFPGGGAGNASASA [HC171] | -0.433 (inactive) | -1.81 (inactive) | -2.39 (inactive) |
| CACLVDYPYRAGNASASA [HC464] | -1.54 (inactive) | -2.22 (inactive) | 0.308 (inactive) |
| CAPKRRKPRVAGNASASA [FS-1242] | 8.95 (active) | 11.6 (active) | 8 (active) |
| CACSRRKPRDAGNASASA [FS-752] | 11.2 (active) | 11.6 (active) | 9.05 (active) |
| CAQKGRKPRDAGNASASA [FS-1056] | 15 (active) | 14.9 (active) | 10.2 (active) |
| CATRGRQPRVAGNASASA [FS-1575] | 0.424 (inactive) | 0.857 (inactive) | 1.04 |
| CAKMQRAPRDAGNASASA [FS-451] | -0.25 (inactive) | -0.389 (inactive) | -0.0248 (inactive) |
| CAPPGRMCRVAGNASASA [FS-1549] | 0.819 (inactive) | 0.646 (inactive) | 1.21 |
| CAPCRRKPRDAGNASASA [FS-838] | 14.7 (active) | 14.2 (active) | 11.5 (active) |
| CAVVQCSMSYAGNASASA [HC2042] | 0.93 (inactive) | 0.804 (inactive) | 0.223 (inactive) |
| CASMSYSWTGAGNASASA [HC1371] | -1.4 (inactive) | -0.78 (inactive) | -0.275 (inactive) |
| CAVVCCSMMYAGNASASA [HC2066] | 0.37 (inactive) | -1.1 (inactive) | -0.477 (inactive) |
| CAEWPCHRPSAGNASASA [HC2328] | 2.33 | 0.752 (inactive) | 0.743 (inactive) |
| CALRDIWDWIAGNASASA [HC1149] | -0.31 (inactive) | 1.9 | 1.08 |
| CAMMNWSPTTAGNASASA [HC322] | -3.83 (inactive) | 0.346 (inactive) | -1.29 (inactive) |
| CALDLSGWFTAGNASASA [HC1643] | 1.07 | 0.845 (inactive) | -0.793 (inactive) |
| CAQALDCEIYAGNASASA [HC1591] | -1.45 (inactive) | 0.168 (inactive) | -0.351 (inactive) |

| Sequence | furin cleavage Z-score (7.5 min) | furin cleavage Z-score (15 min) | furin cleavage Z-score (30 min) |
| --- | --- | --- | --- |
| CATKDNFKRSAGNASASA [FS-727] | 2.99 | 1.62 | 3.93 (active) |
| CAKRGRKRRSAGNASASA [FS-1021] | 13.5 (active) | 12.1 (active) | 11.2 (active) |
| CATKADKRRSAGNASASA [FS-1093] | 1.16 | -0.227 (inactive) | 0.33 (inactive) |
| CATDDDFERSAGNASASA [FS-629] | -0.626 (inactive) | -1.72 (inactive) | 0.0381 (inactive) |
| CAKRGREFRIAGNASASA [FS-909] | 0.58 (inactive) | -0.852 (inactive) | -0.651 (inactive) |
| CATKDRKRRSAGNASASA [FS-880] | 13.4 (active) | 13.2 (active) | 8.6 (active) |
| CARVTRYSNIAGNASASA [FS-2198] | -0.808 (inactive) | -0.0709 (inactive) | 0.615 (inactive) |
| CAEMVVCCSMAGNASASA [HC2126] | -1.21 (inactive) | -1.21 (inactive) | 0.778 (inactive) |
| CATTPGSGSWAGNASASA [HC42] | -0.496 (inactive) | -0.533 (inactive) | -0.629 (inactive) |
| CADDVVCCSMAGNASASA [HC2111] | -0.752 (inactive) | 0.00684 (inactive) | -0.0395 (inactive) |
| CAMEECSQHHAGNASASA [HC1775] | 1.05 | -0.421 (inactive) | 0.321 (inactive) |
| CARHRRHHHQAGNASASA [FS-2337] | 2.13 | 3.45 | 4 (active) |
| CARMRRHHHHAGNASASA [FS-2158] | 2.42 | 4.46 (active) | 5.23 (active) |
| CARHRKHSPQAGNASASA [FS-2680] | 0.00638 (inactive) | 0.0202 (inactive) | -0.323 (inactive) |
| CAREKKAALEAGNASASA [FS-2656] | -1.1 (inactive) | 1.19 | 0.78 (inactive) |
| CAHPHRTKREAGNASASA [FS-795] | 11.5 (active) | 12 (active) | 10.4 (active) |
| CAHRSRKAKEAGNASASA [FS-1010] | 1.54 | 0.417 (inactive) | 1.2 |
| CALTERTKREAGNASASA [FS-1138] | 12.3 (active) | 13 (active) | 9.22 (active) |
| CAHPHRQRKEAGNASASA [FS-1009] | 2.12 | 4.93 (active) | 2.5 |
| CAVPHPNIEEAGNASASA [HC839] | 0.645 (inactive) | -1.08 (inactive) | 0.089 (inactive) |
| CAQAGRSRKEAGNASASA [FS-950] | 0.322 (inactive) | -1.35 (inactive) | 0.565 (inactive) |
| CAHPKQEKRSAGNASASA [FS-1209] | -0.192 (inactive) | 1 (inactive) | 1.55 |
| CAHPKRAVREAGNASASA [FS-2864] | 8.59 (active) | 8.52 (active) | 7.41 (active) |
| CALTESTLSTAGNASASA [HC1328] | -0.00854 (inactive) | 0.199 (inactive) | 1.01 |
